Reference: the supplement of paper PMC10849652
Targets with a hit are over-represented here; the source holds about 7,900 in all. About 0.6% of all pairs of compound and target were hits.

Legend:
Experiment in all cases: log2 fold change, soluble protein after heating vs DMSO (PISA); higher = thermal stabilisation; K562 cells, 10 uM, 30 min; active = over 0.2 and 3.5 SD of the protein, either way, in both replicates (recomputed)
bafetinib = compound: Cc1ccc(NC(=O)c2ccc(CN3CC[C@H](N(C)C)C3)c(C(F)(F)F)c2)cc1Nc1nccc(-c2cncnc2)n1 [bafetinib]
Summary of the method: (§1)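 Soluble protein was quantified by TMTpro 16plex LC-MS/MS after channel sums were equalised. It was obtained as the supernatant after 21,000xg for 90 min from pooled aliquots of K562 cells (2×10^6 cells/mL, 10 μM compound, 30 min) heated for 3 min across 48°C-58°C and extracted in PBS with 0.5% NP-40 at 4°C. Thermal stability values are relative to control samples and come from duplicates. They are given as log2 fold changes.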

[1] = compound: Cc1cccc(CC(=O)N2CCc3c2ccc(-c2cn(C)c4ncnc(N)c24)c3F)n1
Summary of the method: as §1

nilotinib = compound: Cc1cn(-c2cc(NC(=O)c3ccc(C)c(Nc4nccc(-c5cccnc5)n4)c3)cc(C(F)(F)F)c2)cn1 [nilotinib]
Summary of the method: as §1

[2] = compound: Cc1nc(Nc2n[nH]c3c2CN(C(=O)N[C@H](CN(C)C)c2ccccc2)C3(C)C)c2sccc2n1
Summary of the method: as §1

dasatinib = compound: Cc1nc(Nc2ncc(C(=O)Nc3c(C)cccc3Cl)s2)cc(N2CCN(CCO)CC2)n1 [dasatinib]
Summary of the method: as §1

[3] = compound: Cc1ncc(-c2ccnc(Nc3ccc(S(C)(=O)=O)cc3)n2)n1C(C)C
Summary of the method: as §1

[4] = compound: Cn1cc(-c2ccc3c(c2)CCN3C(=O)Cc2cccc(C(F)(F)F)c2)c2c(N)ncnc21
Summary of the method: as §1

[5] = compound: Cn1cc(-c2ccc3nnc(C(F)(F)c4ccc5ncccc5c4)n3n2)cn1
Summary of the method: as §1

tipifarnib = compound: Cn1cncc1[C@@](N)(c1ccc(Cl)cc1)c1ccc2c(c1)c(-c1cccc(Cl)c1)cc(=O)n2C [tipifarnib]
Summary of the method: as §1

mubritinib = compound: FC(F)(F)c1ccc(/C=C/c2nc(COc3ccc(CCCCn4ccnn4)cc3)co2)cc1 [mubritinib]
Summary of the method: as §1

Measured: log2 fold change

GABPA (UniProt Q06546)
Sequence of UniProt Q06546 (Q06546 whole entry, looked up): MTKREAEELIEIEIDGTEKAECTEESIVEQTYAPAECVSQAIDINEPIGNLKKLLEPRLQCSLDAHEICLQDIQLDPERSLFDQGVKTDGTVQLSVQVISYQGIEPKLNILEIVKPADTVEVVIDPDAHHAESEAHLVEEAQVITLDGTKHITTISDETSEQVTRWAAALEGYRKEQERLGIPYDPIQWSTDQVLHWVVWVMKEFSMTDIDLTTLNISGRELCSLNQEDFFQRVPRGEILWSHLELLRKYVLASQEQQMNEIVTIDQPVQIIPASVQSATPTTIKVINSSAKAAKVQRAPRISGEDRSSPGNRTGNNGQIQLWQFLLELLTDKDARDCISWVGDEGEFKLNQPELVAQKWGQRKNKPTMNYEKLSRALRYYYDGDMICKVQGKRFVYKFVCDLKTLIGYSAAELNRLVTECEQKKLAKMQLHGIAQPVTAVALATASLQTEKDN
inactive: bafetinib -0.036 | [1] 0.034 | nilotinib -0.103 | [2] -0.115 | dasatinib -0.12 | [3] -0.026 | [4] 0.048 | [5] 0.111 | tipifarnib -0.149 | mubritinib 0.019

FBXO3 (UniProt Q9UK99)
inactive: bafetinib -0.052 | [1] 0.06 | nilotinib -0.031 | [2] -0.024 | dasatinib -0.054 | [3] -0.006 | [4] 0.041 | [5] -0.035 | tipifarnib -0.007 | mubritinib 0.055

HDHD2 (UniProt Q9H0R4)
inactive: bafetinib 0.068 | [1] 0.018 | nilotinib 0.024 | [2] -0.04 | dasatinib 0.042 | [3] 0.006 | [4] 0.019 | [5] 0.028 | tipifarnib -0.011 | mubritinib 0.045

HIST2H2BF isoform 2 (UniProt Q5QNW6)
inactive: bafetinib 0.211 | [1] -0.189 | nilotinib -0.044 | [2] -0.006 | dasatinib 0.147 | [3] 0.012 | [4] -0.358 | [5] -0.098 | tipifarnib -0.018 | mubritinib -0.173

HDAC1 (UniProt Q13547)
Sequence of UniProt Q13547 (Q13547 whole entry, looked up): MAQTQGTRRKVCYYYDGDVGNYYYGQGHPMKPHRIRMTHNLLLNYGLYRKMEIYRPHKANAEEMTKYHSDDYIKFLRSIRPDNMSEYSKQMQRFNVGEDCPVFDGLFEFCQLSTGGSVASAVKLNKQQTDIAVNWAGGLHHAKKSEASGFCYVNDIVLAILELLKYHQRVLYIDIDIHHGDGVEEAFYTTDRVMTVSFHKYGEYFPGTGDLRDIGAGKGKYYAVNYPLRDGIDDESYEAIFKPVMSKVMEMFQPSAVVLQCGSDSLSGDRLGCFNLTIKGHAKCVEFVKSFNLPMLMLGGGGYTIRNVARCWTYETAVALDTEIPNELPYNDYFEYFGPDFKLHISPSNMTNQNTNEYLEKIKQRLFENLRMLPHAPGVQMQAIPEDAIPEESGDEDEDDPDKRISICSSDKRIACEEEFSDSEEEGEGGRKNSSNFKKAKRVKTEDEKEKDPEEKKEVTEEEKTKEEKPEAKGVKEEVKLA
inactive: bafetinib 0.306 | [1] -0.046 | nilotinib -0.023 | [2] -0.021 | dasatinib -0.091 | [3] -0.055 | [4] -0.002 | [5] -0.009 | tipifarnib -0.078 | mubritinib -0.025

FHOD1 (UniProt Q9Y613)
Sequence of UniProt Q9Y613 (Q9Y613 whole entry, looked up): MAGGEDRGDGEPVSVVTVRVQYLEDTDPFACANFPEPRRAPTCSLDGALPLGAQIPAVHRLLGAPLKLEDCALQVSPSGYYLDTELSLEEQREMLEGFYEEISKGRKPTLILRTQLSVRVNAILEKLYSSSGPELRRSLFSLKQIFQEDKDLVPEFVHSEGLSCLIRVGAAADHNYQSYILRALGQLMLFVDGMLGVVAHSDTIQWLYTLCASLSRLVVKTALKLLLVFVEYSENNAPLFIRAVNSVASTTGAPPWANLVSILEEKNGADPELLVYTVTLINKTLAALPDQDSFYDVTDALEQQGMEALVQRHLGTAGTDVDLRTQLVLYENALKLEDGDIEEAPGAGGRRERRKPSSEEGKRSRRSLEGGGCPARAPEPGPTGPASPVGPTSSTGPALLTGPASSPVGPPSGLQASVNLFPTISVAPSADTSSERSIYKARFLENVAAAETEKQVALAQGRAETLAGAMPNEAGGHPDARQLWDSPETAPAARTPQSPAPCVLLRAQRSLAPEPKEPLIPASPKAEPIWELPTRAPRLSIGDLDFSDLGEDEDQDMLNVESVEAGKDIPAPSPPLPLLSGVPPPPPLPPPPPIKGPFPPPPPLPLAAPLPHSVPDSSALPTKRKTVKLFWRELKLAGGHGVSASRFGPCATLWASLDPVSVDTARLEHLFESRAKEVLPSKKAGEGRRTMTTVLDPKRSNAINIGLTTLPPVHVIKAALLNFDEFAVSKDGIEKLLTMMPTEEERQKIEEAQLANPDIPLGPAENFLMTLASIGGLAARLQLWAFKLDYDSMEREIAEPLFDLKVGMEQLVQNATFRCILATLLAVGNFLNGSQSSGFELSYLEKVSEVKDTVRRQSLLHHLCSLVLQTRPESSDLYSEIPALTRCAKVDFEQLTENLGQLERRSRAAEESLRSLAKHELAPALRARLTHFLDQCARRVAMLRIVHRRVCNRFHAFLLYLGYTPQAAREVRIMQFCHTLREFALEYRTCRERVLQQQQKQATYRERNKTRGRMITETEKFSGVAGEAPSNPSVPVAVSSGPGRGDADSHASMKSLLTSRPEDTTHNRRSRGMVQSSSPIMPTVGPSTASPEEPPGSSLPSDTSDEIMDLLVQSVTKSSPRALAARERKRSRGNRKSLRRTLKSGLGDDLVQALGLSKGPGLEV
inactive: bafetinib -0.187 | [1] -0.005 | nilotinib -0.089 | [2] -0.109 | dasatinib 0.044 | [3] -0.043 | [4] -0.238 | [5] -0.089 | tipifarnib 0.041 | mubritinib -0.218

GALK1 isoform 2 (UniProt P51570)
inactive: bafetinib 0.061 | [1] 0.062 | nilotinib -0.018 | [2] -0.001 | dasatinib -0.043 | [3] -0.015 | [4] 0.055 | [5] -0.084 | tipifarnib -0.136 | mubritinib 0.01

GAGE12F (UniProt P0CL80)
Sequence of UniProt P0CL80 (P0CL80 whole entry, looked up): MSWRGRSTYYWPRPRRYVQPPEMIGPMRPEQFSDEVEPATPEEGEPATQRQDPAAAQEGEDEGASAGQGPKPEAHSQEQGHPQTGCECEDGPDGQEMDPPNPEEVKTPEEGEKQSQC
active: [1] -0.284
inactive: bafetinib -0.092 | nilotinib 0.052 | [2] -0.085 | dasatinib 0.009 | [3] -0.015 | [4] -0.004 | [5] -0.035 | tipifarnib 0.053 | mubritinib 0.085

GYG1 (UniProt P46976)
active: nilotinib 0.635
inactive: bafetinib 0.237 | [1] 0.035 | [2] -0.012 | dasatinib 0.052 | [3] -0.297 | [4] -0.06 | [5] -0.11 | tipifarnib -0.009 | mubritinib -0.104

FBXO7 (UniProt Q9Y3I1)
inactive: bafetinib -0.026 | [1] -0.006 | nilotinib 0.003 | [2] 0.059 | dasatinib -0.102 | [3] 0 | [4] 0.065 | [5] -0.002 | tipifarnib 0.072 | mubritinib 0.07

GCDH (UniProt Q92947)
Sequence of UniProt Q92947 (Q92947 whole entry, looked up): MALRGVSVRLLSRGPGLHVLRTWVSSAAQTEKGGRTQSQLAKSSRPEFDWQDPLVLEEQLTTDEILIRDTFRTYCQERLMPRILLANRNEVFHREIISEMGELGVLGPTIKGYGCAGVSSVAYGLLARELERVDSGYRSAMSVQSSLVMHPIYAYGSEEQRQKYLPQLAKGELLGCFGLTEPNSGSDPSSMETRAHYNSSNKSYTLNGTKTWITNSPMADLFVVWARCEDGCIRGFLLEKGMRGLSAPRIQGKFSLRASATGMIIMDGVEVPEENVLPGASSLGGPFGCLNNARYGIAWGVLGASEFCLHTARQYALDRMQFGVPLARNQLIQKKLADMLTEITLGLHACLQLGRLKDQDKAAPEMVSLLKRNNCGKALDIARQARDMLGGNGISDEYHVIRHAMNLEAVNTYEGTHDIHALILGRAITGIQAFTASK
inactive: bafetinib -0.047 | [1] 0.007 | nilotinib 0.002 | [2] 0.017 | dasatinib -0.059 | [3] -0.001 | [4] 0.08 | [5] -0.129 | tipifarnib -0.007 | mubritinib -0.028

GINS2 (UniProt Q9Y248)
inactive: bafetinib -0.025 | [1] 0.106 | nilotinib -0.024 | [2] -0.031 | dasatinib -0.265 | [3] 0.03 | [4] -0.057 | [5] -0.111 | tipifarnib -0.064 | mubritinib 0.03

HEXA (UniProt P06865)
active: bafetinib -0.491
inactive: [1] -0.023 | nilotinib -0.001 | [2] 0.017 | dasatinib 0.016 | [3] -0.036 | [4] -0.003 | [5] 0.006 | tipifarnib 0.044 | mubritinib 0.023

HIP1 (UniProt O00291)
Sequence of UniProt O00291 (O00291 whole entry, looked up): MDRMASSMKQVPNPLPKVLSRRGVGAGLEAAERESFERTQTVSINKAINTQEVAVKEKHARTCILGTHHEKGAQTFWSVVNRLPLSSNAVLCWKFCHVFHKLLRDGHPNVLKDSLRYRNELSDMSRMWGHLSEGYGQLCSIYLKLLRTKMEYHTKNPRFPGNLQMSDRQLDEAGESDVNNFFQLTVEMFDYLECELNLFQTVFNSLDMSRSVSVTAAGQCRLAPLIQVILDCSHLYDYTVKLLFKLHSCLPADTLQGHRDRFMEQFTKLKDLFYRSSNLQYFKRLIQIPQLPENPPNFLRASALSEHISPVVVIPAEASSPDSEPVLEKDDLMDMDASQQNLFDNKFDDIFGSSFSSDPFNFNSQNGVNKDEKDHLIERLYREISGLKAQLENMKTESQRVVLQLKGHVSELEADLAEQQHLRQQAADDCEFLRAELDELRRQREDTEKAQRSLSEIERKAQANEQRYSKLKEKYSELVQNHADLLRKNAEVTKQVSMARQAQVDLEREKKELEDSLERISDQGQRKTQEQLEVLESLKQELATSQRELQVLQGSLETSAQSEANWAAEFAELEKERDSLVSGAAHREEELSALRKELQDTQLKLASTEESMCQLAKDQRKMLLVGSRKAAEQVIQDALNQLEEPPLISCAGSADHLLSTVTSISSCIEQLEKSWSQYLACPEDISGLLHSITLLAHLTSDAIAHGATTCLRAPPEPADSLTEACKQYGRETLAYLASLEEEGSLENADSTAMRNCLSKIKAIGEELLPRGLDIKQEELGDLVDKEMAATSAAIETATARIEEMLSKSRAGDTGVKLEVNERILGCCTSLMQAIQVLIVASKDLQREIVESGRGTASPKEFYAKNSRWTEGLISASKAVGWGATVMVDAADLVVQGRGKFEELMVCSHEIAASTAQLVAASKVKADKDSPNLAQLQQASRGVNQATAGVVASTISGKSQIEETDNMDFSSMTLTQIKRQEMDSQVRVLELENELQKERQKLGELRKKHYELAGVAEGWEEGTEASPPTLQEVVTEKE
inactive: bafetinib -0.079 | [1] -0.069 | nilotinib -0.038 | [2] 0.063 | dasatinib 0.004 | [3] -0.079 | [4] -0.009 | [5] -0.002 | tipifarnib -0.099 | mubritinib 0.077

HMGCR isoform 3 (UniProt P04035)
inactive: bafetinib 0.008 | [1] 0.016 | nilotinib -0.241 | [2] 0.015 | dasatinib -0.027 | [3] -0.087 | [4] -0.023 | [5] -0.062 | tipifarnib -0.021 | mubritinib 0.1

GAPVD1 isoform 6 (UniProt Q14C86)
inactive: bafetinib 0.023 | [1] 0.072 | nilotinib -0.09 | [2] -0.092 | dasatinib -0.15 | [3] -0.017 | [4] -0.043 | [5] -0.016 | tipifarnib -0.135 | mubritinib 0.028

GSK3B isoform 2 (UniProt P49841)
inactive: bafetinib -0.003 | [1] 0.055 | nilotinib -0.04 | [2] 0.094 | dasatinib -0.115 | [3] 0.124 | [4] 0.055 | [5] -0.013 | tipifarnib -0.024 | mubritinib -0.008

IDI1 isoform 2 (UniProt Q13907)
inactive: bafetinib -0.019 | [1] -0.038 | nilotinib 0.049 | [2] 0.022 | dasatinib 0.002 | [3] -0.01 | [4] 0.096 | [5] -0.012 | tipifarnib 0.018 | mubritinib 0.054

HIP1R (UniProt O75146)
inactive: bafetinib -0.021 | [1] 0.043 | nilotinib -0.11 | [2] 0.016 | dasatinib -0.144 | [3] -0.019 | [4] 0.022 | [5] -0.013 | tipifarnib -0.075 | mubritinib 0.036

FUBP3 (UniProt Q96I24)
Sequence of UniProt Q96I24 (Q96I24 whole entry, looked up): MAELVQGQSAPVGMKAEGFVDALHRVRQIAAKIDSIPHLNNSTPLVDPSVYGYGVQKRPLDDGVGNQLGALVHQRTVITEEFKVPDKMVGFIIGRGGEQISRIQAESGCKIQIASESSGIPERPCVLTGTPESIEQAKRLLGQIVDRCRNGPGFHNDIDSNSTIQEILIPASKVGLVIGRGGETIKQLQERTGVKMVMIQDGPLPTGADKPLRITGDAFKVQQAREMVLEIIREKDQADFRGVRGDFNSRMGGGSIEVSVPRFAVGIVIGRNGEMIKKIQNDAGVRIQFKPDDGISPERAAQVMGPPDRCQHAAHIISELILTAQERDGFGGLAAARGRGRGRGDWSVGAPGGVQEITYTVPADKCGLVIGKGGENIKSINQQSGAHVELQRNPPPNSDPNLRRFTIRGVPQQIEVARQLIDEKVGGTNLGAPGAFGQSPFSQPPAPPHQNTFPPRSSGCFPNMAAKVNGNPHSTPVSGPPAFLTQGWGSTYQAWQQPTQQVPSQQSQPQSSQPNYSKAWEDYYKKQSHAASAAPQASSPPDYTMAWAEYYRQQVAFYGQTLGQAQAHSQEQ
inactive: bafetinib -0.035 | [1] 0.009 | nilotinib -0.051 | [2] 0.035 | dasatinib -0.024 | [3] 0.167 | [4] -0.059 | [5] -0.045 | tipifarnib 0.014 | mubritinib -0.052

HSPA8 (UniProt E9PK54)
inactive: bafetinib 0.096 | [1] -0.069 | nilotinib -0.105 | [2] -0.011 | dasatinib 0.011 | [3] 0.072 | [5] 0.062 | tipifarnib 0.227 | mubritinib 0.024
active: [4] -0.409

GSTT1 (UniProt P30711)
inactive: bafetinib -0.019 | [1] -0.144 | nilotinib 0.056 | [2] -0.019 | dasatinib 0.143 | [3] -0.033 | [4] 0.014 | [5] 0.043 | tipifarnib -0.065 | mubritinib 0.012

GOLGB1 isoform 2 (UniProt Q14789)
inactive: bafetinib -0.022 | [1] -0.03 | nilotinib -0.054 | [2] 0.018 | dasatinib 0.08 | [3] -0.078 | [4] -0.077 | [5] 0 | tipifarnib 0.014 | mubritinib 0.017

GLUL (UniProt P15104)
inactive: bafetinib -0.027 | [1] -0.038 | nilotinib -0.061 | [2] 0.062 | dasatinib 0.015 | [3] -0.148 | [4] -0.035 | [5] -0.085 | tipifarnib 0.011 | mubritinib -0.112

HBA1 (UniProt P69905)
Sequence of UniProt P69905 (P69905 whole entry, looked up): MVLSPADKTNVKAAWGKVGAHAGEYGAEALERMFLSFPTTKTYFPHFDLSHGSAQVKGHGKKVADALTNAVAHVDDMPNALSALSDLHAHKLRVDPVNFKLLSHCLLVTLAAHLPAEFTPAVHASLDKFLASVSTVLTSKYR
inactive: bafetinib -0.013 | [1] 0.138 | nilotinib 0.029 | [2] 0.017 | dasatinib 0.044 | [3] 0.01 | [4] 0.156 | tipifarnib -0.084 | mubritinib 0.024
active: [5] 0.345

HAX1 (UniProt O00165)
inactive: bafetinib -0.103 | [1] 0.029 | nilotinib -0.113 | [2] -0.174 | dasatinib -0.044 | [3] 0.069 | [4] -0.028 | [5] -0.068 | tipifarnib -0.112 | mubritinib 0.001

ICAM1 (UniProt P05362)
inactive: bafetinib 0.031 | [1] -0.024 | nilotinib 0.055 | [2] 0.051 | dasatinib -0.01 | [3] -0.019 | [4] 0.048 | [5] -0.006 | tipifarnib 0.019 | mubritinib 0.046

GABARAPL1 isoform 2 (UniProt Q9H0R8)
Sequence of UniProt Q9H0R8 (Q9H0R8 whole entry, looked up): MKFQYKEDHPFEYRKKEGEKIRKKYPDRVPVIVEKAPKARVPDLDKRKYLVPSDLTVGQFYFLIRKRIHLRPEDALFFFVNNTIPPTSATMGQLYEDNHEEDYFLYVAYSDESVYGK
inactive: bafetinib -0.171 | [1] 0.006 | nilotinib -0.05 | [2] -0.028 | dasatinib -0.031 | [3] 0.017 | [4] -0.016 | [5] 0.003 | tipifarnib -0.075 | mubritinib 0.044

GPKOW (UniProt Q92917)
Sequence of UniProt Q92917 (Q92917 whole entry, looked up): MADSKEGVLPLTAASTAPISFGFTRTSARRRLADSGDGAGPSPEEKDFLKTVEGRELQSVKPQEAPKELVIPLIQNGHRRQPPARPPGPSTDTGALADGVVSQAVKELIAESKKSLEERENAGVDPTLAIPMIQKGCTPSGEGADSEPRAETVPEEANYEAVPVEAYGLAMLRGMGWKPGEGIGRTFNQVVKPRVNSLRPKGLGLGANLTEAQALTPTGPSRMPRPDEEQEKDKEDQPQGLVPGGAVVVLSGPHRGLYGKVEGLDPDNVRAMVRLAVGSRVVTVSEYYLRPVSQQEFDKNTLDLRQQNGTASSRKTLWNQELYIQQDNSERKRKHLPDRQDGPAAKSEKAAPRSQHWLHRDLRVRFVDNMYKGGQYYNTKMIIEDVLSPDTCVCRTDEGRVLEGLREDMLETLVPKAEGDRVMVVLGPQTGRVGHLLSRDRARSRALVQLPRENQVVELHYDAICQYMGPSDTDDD
inactive: bafetinib -0.025 | [1] 0.086 | nilotinib -0.057 | [2] -0.207 | [3] -0.025 | [4] 0.114 | [5] 0.139 | tipifarnib -0.071 | mubritinib 0.126
active: dasatinib -0.326

GOPC (UniProt Q9HD26)
inactive: bafetinib 0.233 | [1] -0.131 | nilotinib 0.009 | [2] 0.05 | dasatinib -0.081 | [3] 0.021 | [4] -0.005 | [5] -0.02 | tipifarnib 0.127 | mubritinib -0.226

HHEX (UniProt Q03014)
inactive: bafetinib -0.039 | [1] -0.024 | nilotinib -0.033 | [2] -0.056 | dasatinib 0.04 | [3] 0.008 | [4] 0.373 | [5] 0.044 | tipifarnib -0.012 | mubritinib 0.066

H2AFX (UniProt P16104)
inactive: bafetinib 0.103 | [1] -0.198 | nilotinib -0.041 | [2] -0.025 | dasatinib 0.283 | [3] -0.012 | [4] -0.439 | [5] -0.146 | tipifarnib 0.074 | mubritinib -0.111
